This is part of a sample that, as a whole, favours compounds with a hit. Of some 83,000 tested, about 20% had one in any assay.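 Activity criterion: percent growth below 10, measured after cells in 96-well plates were exposed to a single compound concentration for 48 hours.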 Calls of active or inactive are those of the source.

The text below walks through data of PubChem BioAssay (NCI).

This assay has as its system HL-60(TB) leukemia. As to the kind of experiment: NCI-60 one-dose screen, 48 h (100 = growth as untreated, 0 = no growth, -100 = all killed). The following applies: 10 µM unless noted.
On to `Cc1cc(NC(=O)CNc2nc(Oc3ccc(F)cc3)nc(-c3ccc(F)cc3)n2)ccc1Cl`, for which the growth was 96.4% (inactive).

Regarding `COc1cc(/C=C/c2cc(/C=C/c3ccc(O)c(OC)c3)n(C(=O)c3ccccc3Br)n2)ccc1O`, the growth is -23.9% (active).

`O=c1c2cc(Cl)ccc2oc2ccc(OCCCCCN3CCCCCC3)cc12`: the growth is 54.2% (inactive).

For the compound `COc1cc(/C=C/C(=O)N2CCN(C(=O)/C=C/c3cc(OC)c(OC)c(OC)c3)CC2)cc(OC)c1OC`, the growth was 91.7% (inactive).

On to `C=C1C(=O)O[C@H]2[C@H]1CC/C(Cn1cc(-c3ccc(N)cc3)nn1)=C\CC[C@@]1(C)O[C@@H]21`, for which the growth was -27.9% (active).

In the case of `COc1cc(-c2ccc[nH]2)[nH]c1/C=C1\N=C(C)C(C(=O)NC(C)C)=C1C`, the growth was 26.1% (inactive).

Consider `COc1cc(NC(=O)CCSc2nc3ccccc3c(=O)n2Cc2ccccc2)cc(OC)c1OC`, for which the growth is 104% (inactive).

Consider `Cc1cc(O)c(C2=NN(c3ccc(S(N)(=O)=O)cc3)C(c3ccccc3Cl)C2)cc1Cl` (stereo not given), for which the growth was -30.2% (active).

In the case of `COc1cc(/C=C/c2cc(/C=C/c3ccc(O)c(OC)c3)n(C(=O)Nc3ccc(C)cc3C)n2)ccc1O`, the growth is -30.4% (active).

`N=C1N=C(N)CS1`: the growth is 112% (inactive).

`O=S1(=O)c2ccccc2Oc2ccccc21`: the growth is 89.5% (inactive).

For the compound `O=[N+]([O-])c1ccc(Sc2ncccn2)c([N+](=O)[O-])c1`, the growth is -31.8% (active).

With `COC(=O)c1oc2c(C(C)=O)c(OCCN3CCCCC3)ccc2c1C`, the growth is 110% (inactive).

With `COc1ccc(C(c2cc(OC)c(OC)c(OC)c2)N2CCCC2)cc1` (stereo not given), the growth is 35.5% (inactive).

Regarding `CCOP(=O)(OCC)C1CP(=O)(c2ccccc2)CC(C)=C1Cl` (stereo not given), the growth is 92.1% (inactive).

Turning to `Oc1cc(Nc2ccnc3cc(Cl)ccc23)c2ncccc2c1`, the growth is 93.1% (inactive).

In the case of `N=C(N)c1ccc(-c2ccc(-c3ccc(Cl)c(Cl)c3)o2)nc1`, the growth was 15.1% (inactive).

As to `CCNC(=O)N1CCc2c(Cl)c3c(c(OC)c2[C@@H]1[C@H]1OCc2c1ccc(OC)c2OC)OCCO3`, the growth is -2.42% (active).

Take `CCOC(=O)c1sc2nc(-c3cc(OC)c(OC)c(OC)c3)nc(N3CCOCC3)c2c1C`: the growth was 24.7% (inactive).

For the compound `O=C(Cc1ccc(F)c(Cl)c1)Nc1cc(C2(C(F)(F)F)CC2)nn1Cc1ccccc1`, the growth is 100% (inactive).

On to `CCC(=O)OC1=CN2C(=NC(c3ccc(N)cc3)=CC2c2cc(OC)c(OC)c(OC)c2)S1` (stereo not given), for which the growth is 36.5% (inactive).

As for `COc1ccc(C(=O)N2c3ccccc3Sc3ccccc32)c(C(F)(F)F)c1`, the growth is 2.01% (active).

As for `CCOc1cccc(/C=N/NC(=O)c2cccc(Nc3ccnc(C(F)(F)F)c3)c2)c1O`, the growth is 14.1% (inactive).

In the case of `Cc1ccc2nc(/C(C#N)=C(/CCCO)NC(Cc3ccccc3)C(=O)OCc3ccccc3)[nH]c(=O)c2c1` (stereo not given), the growth is 122% (inactive).

For the compound `Clc1ccc2c(NCCCNc3nccc(Nc4ccc(Br)cc4)n3)ccnc2c1`, the growth was -69.2% (active).
